Consider 14 compounds from PubChem BioAssay (NCATS).

The target in assay [1] is Lysosomal acid glucosylceramidase (Homo sapiens) (UniProt P04062). In words: Glucocerebrosidase-p2 (AID 348; in the data active means potency below about 10 µM; further: potency means the concentration at half of the fitted maximal effect). Particulars: purified GBA, blue fluorogenic substrate, 40 min. Summed up:
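Normal human glucocerebrosidase (0.2 nM) with blue fluorogenic substrate (80 uM final) in citrate/phosphate pH 5.9 with 10mM sodium taurocholate, 0.01% tween-20; 40 min RT, NaOH/glycine stop; fluorescence Ex 365/Em 440; AC50 from a titration from 0.6 nM upwards.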

Assay [2] is described as follows: AP1 Signaling Pathway (AID 357). Further: on the % scale 0 is the no-effect control and ±100 the full control effect. Particulars: ME-180 AP-1-bla reporter, EGF-induced, beta-lactamase ratio, 5 h; at 7.69 µM (top of the series) unless noted. Summed up: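 ME-180 cells with beta-lactamase reporter under AP-1 response element, stimulated with EC50 EGF; compounds tested in titration series, 5 h at 37 °C. CCF4 substrate added 2.5 h at room temperature; 460/530 nm emission ratio gave %activity and AC50.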

Assay [3] in a line: NFAT Signaling Pathway (AID 444).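 Further: carbachol stimulus at about its EC50 of 1 µM final; on the % scale 0 is the no-effect control and ±100 the full control effect.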 Particulars: Jurkat NFAT-bla M1, carbachol, beta-lactamase ratio, 5 h; at 7.69 µM (top of the series) unless noted. Summed up:
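Read-out: CCF4 FRET ratio (460 nm/530 nm) after 1 h RT dye loading, used for %activity and AC50 from titration series. Cells: Jurkat NFAT-β-lactamase/M1 line, treated with compound plus 1 uM carbachol for 5 h, 37 °C.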

Assay [4] in a line: Stat Signaling Pathway (AID 446).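 Further: ME-180 cervical cancer cells given 40 pM IL-6 alongside compound; SIE-controlled beta-lactamase reporter measured as 460/530 nm FRET emission ratio; on the % scale 0 is the no-effect control and ±100 the full control effect.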 Particulars: ME-180 SIE beta-lactamase reporter, IL-6 stimulated, 5 h; at 7.69 µM (top of the series) unless noted. Summed up: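 FRET read-out (405 nm excitation, 460/530 nm emission) of a beta-lactamase reporter under a STAT-inducible element in ME-180 cervical carcinoma cells. Cells with compound receive 40 pM IL-6 for 5 h. Values are normalised to AC90 stimulation and AC90 JAK-inhibitor controls.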

Assay [5] deals with Glucocorticoid receptor (Homo sapiens) (UniProt P04150). In words: GR-GFP Redistribution (AID 450;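 active means compounds whose dose series gives a full or clear partial fitted curve of increased nuclear translocation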; further: potency means the concentration at half of the fitted maximal effect). Particulars: U2OS GR-GFP nuclear translocation, laser cytometry, 2 h.
The target is the same in assay [6]. In words: GR-EFC Redistribution (AID 451; calls by dose curve; further: potency means the concentration at half of the fitted maximal effect). Particulars: CHO-K1 GR-EFC translocation, beta-gal luminescence, 2 h. Summed up: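 Translocation of GR-ED fusion to nuclear EA restores b-gal, read by luminescence after 1 h room-temperature detection. Engineered CHO-K1 biosensor cells, 1,000/well, exposed 2 h at 37 C to titrations up to 46 uM final.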
For assay [7], the target named is Mitogen-activated protein kinase 10 (Mus musculus) (UniProt Q61831). In words: JNK3 AlphaScreen Assay (AID 530).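 Further: kinase came from lysate of stimulated human HepG2 cells; signal reports phosphorylation of biotinylated GST-cJun 1-79 at Ser73 with 10 µM ATP; on the % scale 0 is the no-effect control and ±100 the full control effect.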 Particulars: JNK3 lysate, c-Jun phosphorylation; series mostly up to 11.4 µM. Summed up: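 Kinase buffer: 20 mM Tris-HCl pH 7.6, 10 mM MgCl2, 1 mM DTT, 0.1 mM Na3VO4, 0.01% Tween-20; ATP 10 uM. Substrate biotin-GST-cJun(1-79), enzyme from activated HepG2 lysates. Detection by Ser73 phospho-antibody AlphaScreen.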
In general terms: Bead proximity is the source of the signal in Alpha formats.

Assay [8] addresses 3',5'-cyclic-AMP phosphodiesterase 4B (Homo sapiens) (UniProt Q07343). In words: qHTS Assay for Inhibitors of PDE-IV (AID 607; active means well fitted activation curve with a large enough effect in the main read-out, with a control signal flat, not every such curve was filed as active; further: % of control where 0% means no effect). Particulars: HEK293 ACTOne CNG channel cells, membrane potential fluorescence; series mostly up to 22.9 µM. Summed up: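 Cell-based read-out of cAMP via a modified cyclic nucleotide-gated channel and membrane potential dye (535/590 nm) in HEK293 cells expressing PDE4 endogenously. Compounds tested up to 22.9 uM final; 100 uM RO 20-1724 reference.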
(Quantitative high-throughput screening tests each substance at several concentrations.)

The target of assay [9] is Cytochrome P450 3A4 (Homo sapiens) (UniProt P08684). In words: qHTS Assay for Activators of Cytochrome P450 3A4 (AID 885; active means well fitted curve in the direction sought with a large enough effect; an effect the other way counts as inactive or inconclusive; further: nearly all actives have a fitted effect of over 65% in size). Particulars: recombinant CYP3A4, Luciferin-PPXE luminescence, 60 min; series mostly up to 11.4 µM. Summed up: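 Luminescent readout of luciferin formed from 25 uM Luciferin-PPXE (KM level) by 20 nM CYP3A4 in 200 mM KPO4, with 60 min NADPH-driven reaction at room temperature after 10 min compound exposure. Ketoconazole (57 uM) defined 100% inhibition.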

Assay [10] has as its target Cytochrome P450 2C19 (Homo sapiens) (UniProt P33261). Nature of the assay: qHTS Assay for Inhibitors and Substrates of Cytochrome P450 2C19 (AID 899; active means well fitted curve in the direction sought with a large enough effect; an effect the other way counts as inactive or inconclusive; further: nearly all actives have a fitted effect of over 60% in size; further: potency means the concentration at half of the fitted maximal effect). Particulars: recombinant CYP2C19, luciferin-H EGE luminescence; series mostly up to 11.4 µM. Summed up: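 Luminescence readout of luciferin formed from 10uM Luciferin-H EGE (KM level) by 5 nM CYP2C19 in 50mM KPO4. 60 min NADPH-driven reaction at 37C after 10 min compound preincubation; data scaled to 57uM ketoconazole inhibition.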

Assay [11] deals with Cytochrome P450 2D6 (Homo sapiens) (UniProt P10635). In words: qHTS Assay for Inhibitors and Substrates of Cytochrome P450 2D6 (AID 891; active means well fitted curve in the direction sought with a large enough effect; an effect the other way counts as inactive or inconclusive; further: nearly all actives have a fitted effect of over 60% in size; further: potency means the concentration at half of the fitted maximal effect). Particulars: recombinant CYP2D6, luciferin-ME EGE luminescence; series mostly up to 11.4 µM. Summed up: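 Luminescent read-out of luciferin formed by 5 nM human CYP2D6 demethylating 30 uM Luciferin-ME EGE (Km level) over 60 min at room temperature after NADPH regeneration addition. Data normalized to full inhibition by 1.43 uM quinidine.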

Assay [12] can be described thus: qHTS Assay for Identification of Small Molecule Agonists for Hypoxia Response Element Signaling Pathway (AID 914; active means well fitted activation curve with a large enough effect in the signal ratio, with a control signal flat, not every such curve was filed as active; the % refers to the signal ratio; further: % of control where 0% means no effect). Particulars: ME-180 (cervical carcinoma) HRE-bla reporter, beta-lactamase ratio, CoCl2, 17 h; activation: active compounds read high. Summed up: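 qHTS titration; ME-180 HRE-bla cells; EC50 CoCl2 co-treatment, 17 h at 37 degrees Celsius; CCF4 dye, ex 405nm, em 460nm and 530nm; %Activity from ratio; AC50.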

Assay [13] addresses Cytochrome P450 3A4 (Homo sapiens) (UniProt P08684). In words: qHTS Assay for Inhibitors and Substrates of Cytochrome P450 3A4 (AID 884; active means well fitted curve in the direction sought with a large enough effect; an effect the other way counts as inactive or inconclusive; further: on the % scale 0 is the no-effect control and ±100 the full control effect; nearly all actives have a fitted effect of over 50% in size). Particulars: recombinant CYP3A4, Luciferin-PPXE luminescence; series mostly up to 57.1 µM. Summed up: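 Luminescent readout of luciferin produced by CYP3A4 (20 nM) dealkylation of Luciferin-PPXE, 25 uM (its KM). NADPH-driven reaction ran 60 min at RT after 10 min compound preincubation; data scaled to 57 uM ketoconazole as 100% inhibition.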

Molecules are shown by their SMILES. Values without a mark were called inactive. Records with an inconclusive call do not appear. The source made the active and inactive calls. Unless noted, the call rests on the fitted dose curve; in most records, active means well fitted curve in either direction with a large enough effect (not every such curve was filed as active); inconclusive means small, poorly fitted or top-dose-only effect, or another doubt; inactive means flat fitted curve, though single readings scatter. Where only a bound is given, the exact number is not on record here.

Cytochrome P450 2C19 (Homo sapiens), sequence (P33261 whole entry, looked up): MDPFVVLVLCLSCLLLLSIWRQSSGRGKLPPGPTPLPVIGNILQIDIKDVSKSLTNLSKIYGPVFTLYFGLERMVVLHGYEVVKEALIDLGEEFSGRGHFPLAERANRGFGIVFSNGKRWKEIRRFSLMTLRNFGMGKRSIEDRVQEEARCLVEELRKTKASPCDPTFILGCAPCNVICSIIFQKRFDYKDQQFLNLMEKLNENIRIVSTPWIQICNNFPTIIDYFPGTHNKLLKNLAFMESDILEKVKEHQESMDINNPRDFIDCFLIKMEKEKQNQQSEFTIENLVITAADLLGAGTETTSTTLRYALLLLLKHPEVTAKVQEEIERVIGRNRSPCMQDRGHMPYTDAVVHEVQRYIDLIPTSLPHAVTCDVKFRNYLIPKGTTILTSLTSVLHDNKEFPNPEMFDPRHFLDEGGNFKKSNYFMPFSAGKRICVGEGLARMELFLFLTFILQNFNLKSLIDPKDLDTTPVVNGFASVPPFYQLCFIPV
Glucocorticoid receptor (Homo sapiens), sequence (P04150 whole entry, looked up, the tested form may be a part): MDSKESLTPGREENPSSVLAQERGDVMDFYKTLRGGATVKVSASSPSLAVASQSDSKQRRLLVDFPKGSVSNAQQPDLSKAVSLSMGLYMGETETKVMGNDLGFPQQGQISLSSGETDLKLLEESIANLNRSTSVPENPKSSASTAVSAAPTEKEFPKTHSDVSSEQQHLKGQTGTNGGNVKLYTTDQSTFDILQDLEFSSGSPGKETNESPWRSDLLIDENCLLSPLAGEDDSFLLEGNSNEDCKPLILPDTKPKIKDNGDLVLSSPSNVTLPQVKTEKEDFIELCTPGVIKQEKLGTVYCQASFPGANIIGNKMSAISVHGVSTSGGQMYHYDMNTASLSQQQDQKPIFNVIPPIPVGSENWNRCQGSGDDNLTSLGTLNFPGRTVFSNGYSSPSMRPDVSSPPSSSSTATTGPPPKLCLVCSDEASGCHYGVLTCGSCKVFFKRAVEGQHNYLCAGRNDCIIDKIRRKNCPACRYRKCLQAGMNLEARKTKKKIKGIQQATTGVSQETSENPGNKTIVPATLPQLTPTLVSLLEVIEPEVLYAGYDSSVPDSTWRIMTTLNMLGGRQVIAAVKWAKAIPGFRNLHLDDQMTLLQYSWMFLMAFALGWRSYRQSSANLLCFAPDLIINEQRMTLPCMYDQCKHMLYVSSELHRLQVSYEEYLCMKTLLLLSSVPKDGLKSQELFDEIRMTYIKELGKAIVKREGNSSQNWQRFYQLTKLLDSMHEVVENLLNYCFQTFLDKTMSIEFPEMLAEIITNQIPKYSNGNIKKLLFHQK
Cytochrome P450 2D6 (Homo sapiens), sequence (P10635 whole entry, looked up): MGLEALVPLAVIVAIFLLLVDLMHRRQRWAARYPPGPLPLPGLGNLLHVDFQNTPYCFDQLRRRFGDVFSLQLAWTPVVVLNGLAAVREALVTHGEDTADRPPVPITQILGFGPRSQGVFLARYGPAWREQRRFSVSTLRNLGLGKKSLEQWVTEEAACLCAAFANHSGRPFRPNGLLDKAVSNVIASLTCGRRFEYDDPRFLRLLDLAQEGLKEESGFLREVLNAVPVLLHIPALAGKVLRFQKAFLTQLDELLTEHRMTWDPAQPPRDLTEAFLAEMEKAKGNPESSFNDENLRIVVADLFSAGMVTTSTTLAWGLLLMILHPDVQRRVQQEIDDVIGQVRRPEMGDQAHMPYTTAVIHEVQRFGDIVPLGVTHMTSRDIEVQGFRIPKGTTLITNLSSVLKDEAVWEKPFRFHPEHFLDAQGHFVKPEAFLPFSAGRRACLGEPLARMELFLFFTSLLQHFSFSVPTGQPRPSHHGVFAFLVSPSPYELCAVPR
3',5'-cyclic-AMP phosphodiesterase 4B (Homo sapiens), sequence (Q07343 whole entry, looked up): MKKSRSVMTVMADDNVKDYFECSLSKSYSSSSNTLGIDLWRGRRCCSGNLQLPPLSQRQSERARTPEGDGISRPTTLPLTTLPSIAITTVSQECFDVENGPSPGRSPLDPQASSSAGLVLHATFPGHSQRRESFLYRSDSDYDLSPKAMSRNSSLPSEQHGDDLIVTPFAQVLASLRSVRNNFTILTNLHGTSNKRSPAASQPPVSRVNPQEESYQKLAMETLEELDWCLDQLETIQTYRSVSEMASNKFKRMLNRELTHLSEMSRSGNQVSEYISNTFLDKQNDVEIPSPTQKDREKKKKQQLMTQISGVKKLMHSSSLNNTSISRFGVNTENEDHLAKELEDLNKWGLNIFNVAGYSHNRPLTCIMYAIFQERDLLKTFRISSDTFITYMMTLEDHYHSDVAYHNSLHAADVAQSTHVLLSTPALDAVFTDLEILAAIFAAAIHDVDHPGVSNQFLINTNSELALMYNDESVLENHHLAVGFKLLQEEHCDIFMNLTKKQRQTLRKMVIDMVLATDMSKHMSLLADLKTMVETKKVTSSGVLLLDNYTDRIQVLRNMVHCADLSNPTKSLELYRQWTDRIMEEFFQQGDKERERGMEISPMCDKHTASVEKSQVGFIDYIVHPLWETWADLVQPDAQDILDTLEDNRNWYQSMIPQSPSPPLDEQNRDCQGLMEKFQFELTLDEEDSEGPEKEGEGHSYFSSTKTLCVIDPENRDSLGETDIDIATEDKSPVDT
Cytochrome P450 3A4 (Homo sapiens), sequence (P08684 whole entry, looked up): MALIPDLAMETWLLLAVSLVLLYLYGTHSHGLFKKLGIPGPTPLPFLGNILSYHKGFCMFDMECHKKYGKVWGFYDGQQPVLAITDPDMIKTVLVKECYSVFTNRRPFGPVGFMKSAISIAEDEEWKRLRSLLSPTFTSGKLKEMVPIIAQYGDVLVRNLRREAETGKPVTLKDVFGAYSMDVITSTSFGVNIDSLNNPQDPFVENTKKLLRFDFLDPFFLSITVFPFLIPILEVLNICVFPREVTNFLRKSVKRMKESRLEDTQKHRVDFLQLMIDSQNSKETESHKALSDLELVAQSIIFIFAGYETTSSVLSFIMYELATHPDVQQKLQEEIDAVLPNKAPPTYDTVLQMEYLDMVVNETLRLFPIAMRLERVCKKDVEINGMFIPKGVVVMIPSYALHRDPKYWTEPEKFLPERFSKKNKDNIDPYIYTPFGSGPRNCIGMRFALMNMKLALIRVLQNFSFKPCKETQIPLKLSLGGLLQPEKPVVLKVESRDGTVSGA
Lysosomal acid glucosylceramidase (Homo sapiens), sequence (P04062 whole entry, looked up): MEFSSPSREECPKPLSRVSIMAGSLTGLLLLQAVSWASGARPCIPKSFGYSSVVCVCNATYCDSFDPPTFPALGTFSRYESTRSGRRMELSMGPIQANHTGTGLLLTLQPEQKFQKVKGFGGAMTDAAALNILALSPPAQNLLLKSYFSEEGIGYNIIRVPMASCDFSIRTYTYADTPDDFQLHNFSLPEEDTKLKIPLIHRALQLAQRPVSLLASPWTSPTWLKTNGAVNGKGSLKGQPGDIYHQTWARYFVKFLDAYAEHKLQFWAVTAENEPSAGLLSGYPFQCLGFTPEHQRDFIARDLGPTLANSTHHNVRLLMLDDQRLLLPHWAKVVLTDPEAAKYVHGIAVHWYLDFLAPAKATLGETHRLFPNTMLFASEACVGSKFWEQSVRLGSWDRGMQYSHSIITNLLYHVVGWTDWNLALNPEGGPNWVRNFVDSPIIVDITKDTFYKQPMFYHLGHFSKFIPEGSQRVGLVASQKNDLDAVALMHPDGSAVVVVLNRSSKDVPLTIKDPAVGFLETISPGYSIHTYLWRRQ

On to `CC(=O)/C(=C\c1ccccc1F)C(=O)c1ccccc1`, for which the Potency is over 11.4 µM in assay [1], over 46 µM in assay [5], over 9.22 µM in [6] and 2 µM (active) in assay [10]. For the same compound, the figures for the activity change, negative = inhibition in assay [2] and in [3] were -4.86% and 2.06%, respectively. Besides, in assay [4], the activity, negative = inhibition is -1.38%. Besides, the Potency entry in assay [7], in assay [8] and in assay [9] was “inactive” each time.

Consider `c1ccc2sc(SCN(C3CCCCC3)C3CCCCC3)nc2c1`, for which the Potency is over 11.4 µM in assay [1], over 46 µM in assay [5], over 9.22 µM in assay [6] and 1.58 µM (active) in assay [11]. The activity change, negative = inhibition in [2] was 4.99%; in assay [3], -7.96%. Moreover, in assay [4], the activity, negative = inhibition was -3.43%. Besides, the Potency result in assay [7] and in assay [8] was “inactive” each time.

Regarding `Cc1[nH]c(N)nc(=S)c1CCCNc1ccccc1`, the Potency in assay [1] is over 11.4 µM; in assay [5] it was over 46 µM; in assay [6], over 9.22 µM; in assay [10] it was 2 µM (active). Further, the activity change, negative = inhibition is -2.18% in assay [2] and 3.26% in assay [3]. Further, in assay [4], the activity, negative = inhibition is 3.47%. The Potency result in assay [7], in assay [8] and in assay [9] was “inactive” each time.

Regarding `Cc1ccc(CSC(N)=Nc2ccccc2)cc1C`, the Potency in [1] was over 11.4 µM; in assay [5], over 46 µM; in assay [6], over 9.22 µM; in [11], 0.794 µM (active); in assay [10], 2 µM (active). Besides, the activity change, negative = inhibition in [2] was 6.56%; in [3], -3.46%. Besides, in assay [4], the activity, negative = inhibition was -10.5%. The Potency entry in assay [7], in assay [8] and in assay [9] was “inactive” each time.

For `COCCn1c(=O)c(-c2cc(F)cc(F)c2)nc2cnc(Oc3ccc(OC)cc3)nc21`, the Potency in [1] was over 11.4 µM; in assay [5] it was over 9.22 µM; in [6], over 46 µM. The activity change, negative = inhibition was -11.1% in assay [2] and 0.515% in assay [3]. Also, the activity, negative = inhibition in assay [4] is -2.08%. The Potency result in assay [7], in [8] and in assay [9] was “inactive” throughout.

`NC[C@@H](O)CSCc1ccc(Cl)cc1`: the Potency is over 11.4 µM in assay [1], over 46 µM in assay [5], over 9.22 µM in assay [6] and 3.16 µM (active) in [11]. In addition, the activity change, negative = inhibition was -2.84% in assay [2] and 21.3% in [3]. Further, in [4], the activity, negative = inhibition was 0.417%. Further, the Potency result in assay [7] and in assay [8] was “inactive” in each case.

Consider `Cc1ccc(Nc2nnc(-c3ccc4c(c3)OCO4)o2)c(C)c1`, for which the Potency in [1] is over 11.4 µM; in assay [5] it was over 46 µM; in assay [6], over 9.22 µM. Also, the activity change, negative = inhibition was -5.47% in assay [2] and 1.57% in [3]. Further, in [4], the activity, negative = inhibition was -2.78%. In addition, the Potency entry in assay [7], in assay [8] and in assay [9] was “inactive” throughout.

For the compound `O=c1[nH]c(SCc2cccc([N+](=O)[O-])c2)nc2nc[nH]c12`, the Potency in [1] is over 11.4 µM; in assay [5] it was over 46 µM; in assay [6], over 9.22 µM. Besides, the activity change, negative = inhibition in [2] is -0.65%; in assay [3], -8.58%. In addition, the activity, negative = inhibition in assay [4] was 8.09%. The Potency entry in [7], in [8], in assay [9] and in assay [10] was “inactive” in each case.

As for `CC(C)=C[C@H]1[C@@H](C(=O)Oc2ccccc2C(C)C)C1(C)C`, the Potency in assay [1] is over 11.4 µM; in [5] it was over 46 µM; in [6], over 9.22 µM; in [10], 1.26 µM (active). For the same compound, the activity change, negative = inhibition in assay [2] was 9.15%; in assay [3] it was 3.56%. Also, the activity, negative = inhibition in assay [4] is 6.13%. For the same compound, the Potency entry in assay [7] and in assay [8] was “inactive” each time.

Regarding `CN1CCN(c2ccncc2S(=O)(=O)N2CCN(C)CC2)CC1`, the Potency was over 11.4 µM in assay [1], over 46 µM in assay [5] and over 9.22 µM in assay [6]. Further, the activity change, negative = inhibition is 5.65% in [2] and -16.5% in assay [3]. For the same compound, in assay [4], the activity, negative = inhibition was 8.15%. Moreover, the Potency result in assay [7], in [8] and in [9] was “inactive” each time. The activation in [12] was 7.59%.

As to `Cn1c(=O)c(CCc2ccccc2)nc2cnc(N3CCNCC3)nc21`, the Potency in [1] was over 11.4 µM; in assay [5], over 9.22 µM; in assay [6] it was over 46 µM. In addition, the activity change, negative = inhibition in assay [2] is -6.16%; in assay [3] it was 8.46%. The activity, negative = inhibition in [4] is 11.7%. In addition, the Potency entry in assay [7], in [8] and in assay [9] was “inactive” in each case.

Take `CC(C)(C)c1ccc(-c2nnc(SCc3ccc(Cl)cc3)n2-c2cccc(C(F)(F)F)c2)cc1`: the results for the Potency in assay [1], in [5] and in assay [6] were over 11.4 µM, over 46 µM and over 9.22 µM, respectively. Also, the activity change, negative = inhibition was 5.08% in assay [2] and -23.1% in assay [3]. The activity, negative = inhibition in assay [4] was 3.24%. Moreover, the Potency result in assay [7], in assay [8] and in assay [9] was “inactive” each time.

For the compound `O=c1[nH]c(SCc2ccccc2[N+](=O)[O-])nc2nc[nH]c12`, the values for the Potency in assay [1], in assay [5] and in [6] were over 11.4 µM, over 46 µM and over 9.22 µM, respectively. The activity change, negative = inhibition in assay [2] is 9.58%; in assay [3], 13.2%; in [13], -21.6% [at 11.4 µM]. Moreover, the activity, negative = inhibition in assay [4] is 10.1%. Also, the Potency entry in assay [7], in assay [8] and in assay [9] was “inactive” in each case.

As for `CC(C)[C@](N)(C(=O)O)c1ccccc1`, the Potency in [1] was over 11.4 µM; in assay [5], over 46 µM; in [6] it was over 9.22 µM. Also, the values for the activity change, negative = inhibition in [2] and in assay [3] were -9.87% and 5.98%, respectively. In addition, the activity, negative = inhibition in assay [4] is 29.8%. In addition, the Potency entry in [7], in assay [8] and in [11] was “inactive” each time.
